Data on ten sequences can be found in paper PMC5700166.

Holding throughout (experiment): protein-binding microarray (PBM); PBM: ~300 nM protein, 6 mM HEPES pH 7.8, 80 mM KCl, 0.5 mM EDTA, 0.5 mM EGTA, 6% glycerol, 35 ng/ul poly-dIdC, 1% milk, 1 h, room temperature; Ap Aiptasia and Nv Nematostella (sea anemones) / Co Capsaspora / Aq Amphimedon (sponge) / Dm Drosophila / Hu human; RHD is the Rel homology domain; high values mean tight binding
Details in all cases: dsDNA, one strand shown

One assay deals with T1, GST-Ap-NF-kB RHD (Exaiptasia pallida (Aiptasia), UniProt A0A913YAJ5 2-422).
T1 sequence: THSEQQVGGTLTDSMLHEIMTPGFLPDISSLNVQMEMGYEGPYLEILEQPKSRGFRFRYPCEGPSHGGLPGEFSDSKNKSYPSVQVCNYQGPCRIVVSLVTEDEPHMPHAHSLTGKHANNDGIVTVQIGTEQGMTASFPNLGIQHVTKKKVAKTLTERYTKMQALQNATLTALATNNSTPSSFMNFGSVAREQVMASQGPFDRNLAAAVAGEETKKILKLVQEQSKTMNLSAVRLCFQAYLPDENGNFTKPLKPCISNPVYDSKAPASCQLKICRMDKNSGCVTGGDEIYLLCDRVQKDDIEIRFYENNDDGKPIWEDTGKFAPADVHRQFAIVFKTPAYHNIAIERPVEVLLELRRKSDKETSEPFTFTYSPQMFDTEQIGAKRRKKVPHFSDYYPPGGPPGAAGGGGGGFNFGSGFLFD

Assay [1] deals with T2, GST-Nv-NF-kB (Cys allele) (Nematostella vectensis, UniProt E5G601 2-411).
T2 sequence: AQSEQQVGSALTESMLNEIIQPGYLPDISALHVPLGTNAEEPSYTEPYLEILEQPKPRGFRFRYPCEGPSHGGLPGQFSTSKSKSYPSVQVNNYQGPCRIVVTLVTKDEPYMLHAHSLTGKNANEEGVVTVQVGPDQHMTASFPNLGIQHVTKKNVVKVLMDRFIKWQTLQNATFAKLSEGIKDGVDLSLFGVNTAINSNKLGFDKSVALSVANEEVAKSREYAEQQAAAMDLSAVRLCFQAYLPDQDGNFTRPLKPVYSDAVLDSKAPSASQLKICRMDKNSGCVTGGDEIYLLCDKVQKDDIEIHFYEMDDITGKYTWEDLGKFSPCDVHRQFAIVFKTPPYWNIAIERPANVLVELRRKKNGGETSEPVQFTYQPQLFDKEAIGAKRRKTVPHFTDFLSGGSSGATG

The target of another assay is T3, GST-Co-NF-kB (Capsaspora owczarzaki, UniProt F1ARL5 200-546).
T3 sequence: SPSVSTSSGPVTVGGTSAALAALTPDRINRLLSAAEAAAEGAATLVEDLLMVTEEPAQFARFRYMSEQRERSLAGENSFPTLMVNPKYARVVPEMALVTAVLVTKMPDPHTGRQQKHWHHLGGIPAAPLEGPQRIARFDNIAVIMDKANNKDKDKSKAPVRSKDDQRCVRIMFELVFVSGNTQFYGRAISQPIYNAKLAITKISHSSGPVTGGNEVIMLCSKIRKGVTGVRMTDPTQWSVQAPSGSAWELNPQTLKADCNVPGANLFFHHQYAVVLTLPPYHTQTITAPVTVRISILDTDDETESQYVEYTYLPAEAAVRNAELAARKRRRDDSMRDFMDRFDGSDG

The next assay deals with T4, GST-Dm-Relish (Drosophila melanogaster, UniProt Q94527 99-473).
T4 sequence: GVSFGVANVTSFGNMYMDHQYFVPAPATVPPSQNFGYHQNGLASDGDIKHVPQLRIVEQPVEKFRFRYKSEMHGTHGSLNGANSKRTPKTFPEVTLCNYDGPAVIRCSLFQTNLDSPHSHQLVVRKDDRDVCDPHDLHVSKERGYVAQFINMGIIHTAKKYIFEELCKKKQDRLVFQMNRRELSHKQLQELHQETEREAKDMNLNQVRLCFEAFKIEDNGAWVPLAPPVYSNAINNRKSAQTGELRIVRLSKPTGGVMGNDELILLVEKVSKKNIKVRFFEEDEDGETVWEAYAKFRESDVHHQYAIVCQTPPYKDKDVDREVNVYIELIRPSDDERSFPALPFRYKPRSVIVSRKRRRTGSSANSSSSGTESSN

Another assay concerns the target T5, GST-Aq-NF-kB (Amphimedon queenslandica, UniProt A9Y5G7 2-389).
T5 sequence: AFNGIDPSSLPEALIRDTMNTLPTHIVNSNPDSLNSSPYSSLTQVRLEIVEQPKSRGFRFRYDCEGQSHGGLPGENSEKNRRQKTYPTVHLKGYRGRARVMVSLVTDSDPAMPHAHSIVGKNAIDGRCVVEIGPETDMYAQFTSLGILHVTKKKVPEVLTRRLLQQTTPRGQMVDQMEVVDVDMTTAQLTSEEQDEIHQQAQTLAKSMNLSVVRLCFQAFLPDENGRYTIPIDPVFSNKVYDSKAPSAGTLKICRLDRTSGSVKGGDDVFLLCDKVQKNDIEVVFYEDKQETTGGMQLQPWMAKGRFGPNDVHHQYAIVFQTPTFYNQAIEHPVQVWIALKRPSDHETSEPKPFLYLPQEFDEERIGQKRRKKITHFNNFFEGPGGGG

“CCGATTAACATCATACCCCCCCATGATGTTAATCGGGTCTTGATTCGCTTGACGCTGCTG”: the binding signal with GST-Ap-NF-kB RHD was determined as 4.97 z-score; in assay [1], 2.65 z-score; with GST-Co-NF-kB, 5.26 z-score; with GST-Dm-Relish, 3.98 z-score; in the assay with GST-Aq-NF-kB, 3.92 z-score.

For the sequence “CCGATTAACATCAGGAGTACCCCTGATGTTAATCGGGTCTTGATTCGCTTGACGCTGCTG”, the binding signal amounted to 3.01 z-score with GST-Ap-NF-kB RHD; 2.42 z-score in assay [1]; 2.96 z-score with GST-Co-NF-kB; 3.64 z-score with GST-Dm-Relish; 4.07 z-score with GST-Aq-NF-kB.

With “CCGATTAACATCAGGGGATCCCATGATGTTAATCGGGTCTTGATTCGCTTGACGCTGCTG”, the binding signal with GST-Ap-NF-kB RHD was found to be 7.15 z-score; in assay [1] it was 5.1 z-score; in the assay with GST-Co-NF-kB, 2.81 z-score; with GST-Dm-Relish, 10 z-score; with GST-Aq-NF-kB, 4.95 z-score.

As to “CCGATTAACATCAGAAGTTCCCATGATGTTAATCGGGTCTTGATTCGCTTGACGCTGCTG”, the binding signal in the assay with GST-Ap-NF-kB RHD is 2.2 z-score; in assay [1], 2.3 z-score; with GST-Co-NF-kB, 2.44 z-score; in the assay with GST-Dm-Relish it was 3.27 z-score; in the assay with GST-Aq-NF-kB, 2.82 z-score.

“CCGATTAACATCAGGGGGGGTACTGATGTTAATCGGGTCTTGATTCGCTTGACGCTGCTG”: the binding signal with GST-Ap-NF-kB RHD was determined as 5.04 z-score; in assay [1], 3.45 z-score; with GST-Co-NF-kB, 4.54 z-score; in the assay with GST-Dm-Relish, 5.04 z-score; in the assay with GST-Aq-NF-kB, 4.67 z-score.

As to “CCGATTAACATCAAGTACCCCCATGATGTTAATCGGGTCTTGATTCGCTTGACGCTGCTG”, the binding signal in the assay with GST-Ap-NF-kB RHD was 4.72 z-score; in assay [1] it was 2.7 z-score; in the assay with GST-Co-NF-kB it was 4.36 z-score; in the assay with GST-Dm-Relish it was 2.25 z-score; with GST-Aq-NF-kB it was 2.6 z-score.

For “CCGATTAACATCAGGGGGTTACATGATGTTAATCGGGTCTTGATTCGCTTGACGCTGCTG”, the binding signal with GST-Ap-NF-kB RHD stood at 6.46 z-score; in assay [1], 4.25 z-score; with GST-Co-NF-kB, 3.27 z-score; with GST-Dm-Relish, 6.42 z-score; in the assay with GST-Aq-NF-kB, 4.89 z-score.

For “CCGATTAACATCAGGGGGATGGATGATGTTAATCGGGTCTTGATTCGCTTGACGCTGCTG”, the binding signal turned out to be 3.8 z-score with GST-Ap-NF-kB RHD; 3.13 z-score in assay [1]; 3.52 z-score with GST-Co-NF-kB; 2.24 z-score in the assay with GST-Dm-Relish; 3.5 z-score with GST-Aq-NF-kB.

“CCGATTAACATCACAAATTCCCATGATGTTAATCGGGTCTTGATTCGCTTGACGCTGCTG”: the binding signal was 2.52 z-score with GST-Ap-NF-kB RHD; 4.43 z-score in assay [1]; 2.69 z-score with GST-Co-NF-kB; 4.72 z-score in the assay with GST-Dm-Relish; 3.15 z-score in the assay with GST-Aq-NF-kB.

“CCGATTAACATCAGGACTGTCCCTGATGTTAATCGGGTCTTGATTCGCTTGACGCTGCTG”: the binding signal with GST-Ap-NF-kB RHD turned out to be 4.85 z-score; in assay [1], 5.38 z-score; with GST-Co-NF-kB, 1.21 z-score; with GST-Dm-Relish, 3.04 z-score; with GST-Aq-NF-kB, 7.35 z-score.
